Assay [1] in a line: qHTS assay to identify small molecule agonists of the hypoxia (HIF-1) signaling pathway - cell viability counter screen (AID 1224844; calls by dose curve; also: nearly all actives have a fitted effect of over 50% in size; also: potency is read from the fitted curve at half-maximal effect). An outline of the steps: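 Cytotoxicity was measured in parallel with the HRE-driven beta-lactamase readout: after 17 hrs of compound exposure at 37C, HRE-bla ME-180 cells received CellTiter-Glo and luminescence was recorded 30 min later.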
(In general: In qHTS, concentration-response curves come from the screen itself.)

A short description of assay [2]: qHTS assay to identify small molecule agonists of the hypoxia (HIF-1) signaling pathway (AID 1224846; active = well fitted activation curve with a large enough effect in the signal ratio in the repeat runs, not every such curve was filed as active; the % refers to the signal ratio). An outline of the steps:
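Compounds from the Tox21 10K library, dissolved in DMSO, are tested for induction of a hypoxia response element–controlled beta-lactamase reporter in ME-180 cells. Exposure lasts 17 hrs at 37C after a 5 hr settling period, followed by CCF4-AM FRET substrate.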

A short description of assay [3]: qHTS RealTime-Glo MT Cell Viability Assay in HepG2 cells - 24 hour (AID 1224867). Also: nearly all actives have a fitted effect of over 50% in size. Also: potency is read from the fitted curve at half-maximal effect. An outline of the steps:
(§1)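 HepG2 cells were seeded at 600 cells/well together with NanoLuc luciferase and a cell-permeant prosubstrate, preincubated 5 h at 37 C/5% CO2, then pin-dosed with compounds in DMSO. Nonlytic luminescence from viable cells was read at each time point.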

The nature of assay [4]: qHTS RealTime-Glo MT Cell Viability Assay in HEK293 cells - 32 hour (AID 1224868). Also: nearly all actives have a fitted effect of over 50% in size. Also: potency is read from the fitted curve at half-maximal effect. An outline of the steps: (§2)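 HEK293 cells were seeded at 600 cells/well together with NanoLuc luciferase and cell-permeant prosubstrate, preincubated 5 h at 37 C/5% CO2, then given compound in DMSO by pintool. Luminescence from viable-cell prosubstrate reduction was read repeatedly over 40 h.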

Assay [5] in a line: A CellTox Green Cytotoxicity Assay to monitor cytotoxicity in HEK293 cells - 0 hour (AID 1224869). Also: nearly all actives have a fitted effect of over 50% in size. Also: potency is read from the fitted curve at half-maximal effect. An outline of the steps: (§3)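 Cells (HEK293, 600/well) and dye reagent are dispensed together. After 5 h at 37 C, 23 nL compound is pinned in. Plates stay at 37 C for 40 h with fluorescence read at 0h, 8h, 16h, 24h, 32h and 40h.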
A short description of assay [6]: qHTS RealTime-Glo MT Cell Viability Assay in HepG2 cells - 40 hour (AID 1224870). Also: nearly all actives have a fitted effect of over 50% in size. Also: potency is read from the fitted curve at half-maximal effect. The essentials:
(§4)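 HepG2 cells mixed with RealTime-Glo MT reagents (NanoLuc plus cell-permeant prosubstrate) were seeded at 600 cells/well, incubated 5 h at 37 C/5% CO2, then pinned with compounds in DMSO; nonlytic luminescence tracked viability during 40 h treatment.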

The nature of assay [7]: A CellTox Green Cytotoxicity Assay to monitor cytotoxicity in HEK293 cells - 40 hour (AID 1224871). Also: nearly all actives have a fitted effect of over 45% in size. Also: potency is read from the fitted curve at half-maximal effect. An outline of the steps:
as §3

The nature of assay [8]: qHTS RealTime-Glo MT Cell Viability Assay in HEK293 cells - 16 hour (AID 1224872). Also: nearly all actives have a fitted effect of over 50% in size. Also: potency is read from the fitted curve at half-maximal effect. The essentials:
as §2

A short description of assay [9]: qHTS RealTime-Glo MT Cell Viability Assay in HepG2 cells - 8 hour (AID 1224873). Also: nearly all actives have a fitted effect of over 55% in size. Also: potency is read from the fitted curve at half-maximal effect. The essentials: as §4
The nature of assay [10]: qHTS RealTime-Glo MT Cell Viability Assay in HEK293 cells - 40 hour (AID 1224874). Also: nearly all actives have a fitted effect of over 50% in size. Also: potency is read from the fitted curve at half-maximal effect. Particulars: RealTime-Glo luminescence; max response: hits give low values. An outline of the steps:
(§5)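 Real-time viability in HEK293: signal arises when living cells convert a prosubstrate for NanoLuc in the medium, so luminescence tracks viable cell number. Compound (23 nL, DMSO) added 5 h post-seeding; kinetic reads at 0–40 h, 37 C.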

A short description of assay [11]: A CellTox Green Cytotoxicity Assay to monitor cytotoxicity in HEK293 cells - 24 hour (AID 1224875). Also: nearly all actives have a fitted effect of over 45% in size. Also: potency is read from the fitted curve at half-maximal effect. The essentials: as §3
Assay [12] is described as follows: A CellTox Green Cytotoxicity Assay to monitor cytotoxicity in HepG2 cells - 16 hour (AID 1224876). Also: nearly all actives have a fitted effect of over 45% in size. Also: potency is read from the fitted curve at half-maximal effect. An outline of the steps:
(§6)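 Cells and non-lytic dye reagent are dispensed together (600 HepG2 cells/well) and incubated 5 h before DMSO compound transfer. Kinetic fluorescence is then recorded in the same wells during 40 h at 37 C.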

Assay [13] is described as follows: qHTS RealTime-Glo MT Cell Viability Assay in HepG2 cells - 32 hour (AID 1224877). Also: nearly all actives have a fitted effect of over 55% in size. Also: potency is read from the fitted curve at half-maximal effect. An outline of the steps: as §1
Assay [14] in a line: A CellTox Green Cytotoxicity Assay to monitor cytotoxicity in HepG2 cells - 24 hour (AID 1224878). Also: nearly all actives have a fitted effect of over 45% in size. Also: potency is read from the fitted curve at half-maximal effect. An outline of the steps: as §6
Assay [15] in a line: A CellTox Green Cytotoxicity Assay to monitor cytotoxicity in HepG2 cells - 40 hour (AID 1224879). Also: nearly all actives have a fitted effect of over 40% in size. Also: potency is read from the fitted curve at half-maximal effect. The essentials:
as §6

Assay [16] can be described thus: qHTS RealTime-Glo MT Cell Viability Assay in HEK293 cells - 0 hour (AID 1224880). An outline of the steps:
as §5

Assay [17] can be described thus: qHTS assay to identify small molecule agonists of H2AX (AID 1224845; active = well fitted activation curve with a large enough effect in the signal ratio in the repeat runs, not every such curve was filed as active; the % refers to the signal ratio). An outline of the steps: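 Wild-type CHO-K1 cells plated overnight, then exposed 3 hr at 37C to compounds at 15 concentrations (0.76% DMSO). Lysed, then HTRF anti-pH2AX(S139)-cryptate/anti-H2AX-d2 detection after 24 hr at room temperature; emissions 665 and 620 nm.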
The nature of assay [18]: qHTS assay to identify small molecule agonists of H2AX - cell viability counter screen (AID 1224847; calls by dose curve; also: nearly all actives have a fitted effect of over 30% in size; also: potency is read from the fitted curve at half-maximal effect). The essentials: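 CHO-K1 wt, 1000 cells/well, o/n 37C; cpds 15 conc, 3 h 37C, 0.76% DMSO; CellTiter-Glo, 30 min RT, luminescence.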
Assay [19] in a line: qHTS assay to identify small molecule antagonists of the estrogen related receptor (ERR) signaling pathway from Tox21 library (AID 1224848). Also: nearly all actives have a fitted effect of over 50% in size. Also: potency is read from the fitted curve at half-maximal effect. The essentials: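 First, 2,000 ERR cells per well were plated and held 6 h at 37 C/5% CO2. Next, compounds in DMSO were pinned in and left 18 h at 37 C. Finally, ONE-Glo was added and luminescence read after 30 min at room temperature.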

Assay [20] can be described thus: qHTS assay to identify small molecule agonists of the estrogen related receptor (ERR) signaling pathway from Tox21 library (AID 1224849; calls by dose curve; also: nearly all actives have a fitted effect of over 15% in size). Particulars: ERR reporter cell line, ONE-Glo luciferase, 18 h; at 92.4 µM (top of the series) unless noted. The essentials: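 Cells carrying the ERR reporter were plated and allowed to settle for 6 h, exposed to library compounds for 18 h at 37 C, then lysed with ONE-Glo and luminescence measured.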

Unmarked numbers belong to inactive results. Inconclusive results are not listed. Active and inactive are the calls of the source. Unless noted, calls follow the shape of the dose curve; as a rule, active = well fitted curve in the direction sought with a large enough effect in the repeat runs; inconclusive = weak or mixed curves; inactive = no such curve, though single readings can be large; an effect the other way counts as inactive or inconclusive.
% is scaled to controls: 0 for no effect and ±100 for the full control effect.

For `CCOP(=O)(Sc1ccccc1)Sc1ccccc1`, the Potency result in [1], in assay [2], in assay [3], in assay [4], in [5] and in assay [6] was “inactive” throughout. Moreover, the Potency entry in assay [7], in [8], in assay [9], in [11], in [12] and in [13] was “inactive” each time. Further, the Potency entry in [14], in assay [15] and in [16] was “inactive” in each case. Also, the max response in assay [10] is -12.3%.
With `C[N+]1(C)[C@@H]2CC[C@H]1CC(OC(=O)C(CO)c1ccccc1)C2` (some centres undefined), the Potency entry in assay [1], in [17], in [18], in assay [3], in assay [4] and in assay [5] was “inactive” throughout. Moreover, the Potency entry in [7], in assay [8], in assay [9], in assay [11], in assay [14] and in [15] was “inactive” each time. The Potency result in assay [16] was “inactive”. In assay [6], the Potency was 23900 nM (active). Besides, the max response in assay [10] is 8.28%.
With `Nc1nc(N)c(N)c(N)n1`, the Potency result in [1], in assay [2], in [18], in assay [19], in assay [3] and in [4] was “inactive” each time. Further, the Potency entry in assay [6], in [8], in assay [9], in assay [13] and in [16] was “inactive” each time. Also, the activity change, positive = activation in assay [20] was 0.198%. In addition, the Potency in assay [5] is 49200 nM (active); in [7], 49200 nM (active); in assay [11], 49200 nM (active); in assay [14] it was 55200 nM (active); in [15], 55200 nM (active). Further, the max response in [10] is 10.2%.
In the case of `CSC(=O)c1c(C(F)F)nc(C(F)(F)F)c(C(=O)SC)c1CC(C)C`, the Potency entry in assay [1], in assay [17], in [18], in assay [3], in assay [4] and in assay [5] was “inactive” throughout. In addition, the Potency entry in [6], in [7], in assay [8], in assay [9], in assay [11] and in [12] was “inactive” in each case. Also, the Potency entry in [13], in assay [14], in [15] and in assay [16] was “inactive” each time. The max response in [10] was -19%.
For the molecule `C=CC(=O)[O][Sn]([CH2]CCC)([CH2]CCC)[CH2]CCC`, the Potency in assay [1] was 977 nM (active); in [18], 1420 nM (active); in assay [19], 1370 nM (active); in [3], 436 nM (active); in assay [4], 389 nM (active); in [6] it was 389 nM (active). Moreover, the Potency in assay [7] is 871 nM (active); in [8] it was 549 nM (active); in assay [9], 977 nM (active); in [10], 389 nM (active); in assay [11], 7760 nM (active); in assay [12], 616 nM (active). The results for the Potency in assay [13], in assay [14] and in assay [15] were 389 nM (active), 692 nM (active) and 549 nM (active), respectively. The activity change, positive = activation in [20] is -66.8%. For the same molecule, the Potency result in assay [5] was “inactive”.
Take `c1ccc2nc(N3CCNCC3)ccc2c1`: the Potency entry in [1], in [17], in assay [18], in [3], in [4] and in [5] was “inactive” each time. Further, the Potency result in assay [6], in [7], in assay [8], in assay [9], in [11] and in [12] was “inactive” each time. Besides, the Potency entry in [13], in assay [14] and in assay [16] was “inactive” throughout. For the same molecule, in [10], the max response was -17.1%.
